We go through 13 compounds from PubChem BioAssay.

Calls of active or inactive are those of the source.

Assay [1] is described as follows: compounds binding Alexa647 anti-His antibody – biochemical, small-molecule microarray, 635 nm fluorescence, artefact control for SMM control protein annotation, primary screen (AID 1128).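 Also: score merges feature fluorescence with signal-to-noise for each printed compound spot.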 Particulars: higher = more signal.
In assay [2] the test system is Human papillomavirus type 1a E7 protein (residues 1-88). The assay is described as follows: HPV1a E7 small-molecule binders, primary screen, biochemical, small-molecule microarray, residues 1-88, 635 nm (AID 1129). Particulars: small-molecule microarray binding, fluorescence 635 nm; higher = more signal.
For assay [3], the target named is Focal adhesion kinase 1 (Homo sapiens) (UniProt Q05397). As to the kind of experiment: PTK2 protein binding on printed compound slides – biochemical, small-molecule microarray, 635/667 nm fluorescence, BSA, DTT, primary screen (AID 1130).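 Also: composite of spot emission at 667 nm and signal to noise over triplicate slides.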 The following applies: 635 nm fluorescence, higher = more signal.
Assay [4] has as its system Fibrinogen (Alexa647-labelled). As to the kind of experiment: Alexa647-fibrinogen binding to printed small molecules – biochemical, small-molecule microarray, 635/667 nm fluorescence, artefact control for SMM control-protein annotation, profiling panel (AID 1131).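 Also: z-score merges 667 nm fluorescence with per-spot signal-to-noise over triplicate slides.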 The following applies: fibrinogen-A647 binding fluorescence, higher = more signal.
Assay [5] has as its target Follistatin (Homo sapiens) (UniProt P19883). The assay is described as follows: FST protein binding to printed compounds – biochemical, small-molecule microarray, 635/667 nm fluorescence, primary screen (AID 1132). The following applies: 635 nm fluorescence, higher = more signal.
Assay [6] addresses Fibroblast growth factor 2 (Homo sapiens) (UniProt P09038). As to the kind of experiment: basic fibroblast growth factor binding to printed compounds – biochemical, small-molecule microarray, 635/667 nm fluorescence, primary screen (AID 1133). The following applies: FGF2, fluorescence 635/667, higher = more signal.
Assay [7] in a line: JC-1 mitochondrial potential readout, lung cancer cells – cell-based, A549, JC-1 fluorescence, basal, 24 h, 100 nL, profiling panel (AID 1138).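 Also: A549 lung adenocarcinoma cells under basal conditions with no added stimulus; test concentration not given here.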 Particulars: higher = more signal.
The test system of a further assay is Lefty1. The assay is described as follows: Lefty1 protein binding to printed compounds – biochemical, small-molecule microarray, 635/667 nm fluorescence, primary screen (AID 1139). The following applies: fluorescence 635/667, higher = more signal.
Assay [8] concerns wheat germ agglutinin (Triticum aestivum), Alexa647-labelled. As to the kind of experiment: Alexa647-WGA lectin binding to printed small molecules – biochemical, small-molecule microarray, 635/667 nm fluorescence, artefact control for SMM control-protein annotation, profiling panel (AID 1140).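 Also: score merges 667 nm feature emission with signal to noise over triplicate slides.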 Particulars: WGA-A647 binding, 635 nm fluorescence, higher = more signal.
Assay [9] deals with Luciferin 4-monooxygenase (Photinus pyralis) (UniProt P08659). The assay is described as follows: inhibition of purified Photinus pyralis luciferase – biochemical, luminescence, purified enzyme, 2006 set, primary screen (AID 1141).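 Also: cell-free assay with purified firefly luciferase at 100 ng per well in PBS; test concentration not given here.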 Particulars: purified firefly luciferase, SteadyGlo luminescence, 30 min; higher = more signal, called active from +8 up or from −8 down.
Chain of Luciferin 4-monooxygenase (Photinus pyralis) (P08659 whole entry, looked up): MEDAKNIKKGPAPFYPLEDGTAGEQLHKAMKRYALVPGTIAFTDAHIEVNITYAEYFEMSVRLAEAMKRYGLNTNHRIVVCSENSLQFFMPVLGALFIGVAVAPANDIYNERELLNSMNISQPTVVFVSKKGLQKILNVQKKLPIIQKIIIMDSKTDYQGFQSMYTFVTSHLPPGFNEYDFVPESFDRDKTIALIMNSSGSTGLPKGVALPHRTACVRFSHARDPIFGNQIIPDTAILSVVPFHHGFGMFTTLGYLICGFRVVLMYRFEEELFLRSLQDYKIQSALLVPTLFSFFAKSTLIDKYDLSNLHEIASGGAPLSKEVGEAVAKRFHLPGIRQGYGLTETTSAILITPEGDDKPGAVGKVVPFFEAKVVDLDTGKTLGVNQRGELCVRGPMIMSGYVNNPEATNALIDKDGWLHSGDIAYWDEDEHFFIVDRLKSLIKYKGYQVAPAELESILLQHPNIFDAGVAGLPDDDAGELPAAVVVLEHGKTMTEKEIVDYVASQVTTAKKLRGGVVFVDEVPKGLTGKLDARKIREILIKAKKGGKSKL

Chain of Follistatin (Homo sapiens) (P19883 whole entry, looked up): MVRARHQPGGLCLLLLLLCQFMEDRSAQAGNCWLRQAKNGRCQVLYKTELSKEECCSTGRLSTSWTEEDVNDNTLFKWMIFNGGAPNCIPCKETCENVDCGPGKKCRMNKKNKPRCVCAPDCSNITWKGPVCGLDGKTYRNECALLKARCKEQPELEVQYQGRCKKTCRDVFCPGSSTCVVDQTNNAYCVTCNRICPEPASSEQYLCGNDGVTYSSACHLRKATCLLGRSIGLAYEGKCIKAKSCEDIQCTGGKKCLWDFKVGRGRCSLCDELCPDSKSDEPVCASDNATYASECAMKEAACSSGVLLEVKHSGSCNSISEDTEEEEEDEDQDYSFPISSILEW
Chain of Focal adhesion kinase 1 (Homo sapiens) (Q05397 whole entry, looked up): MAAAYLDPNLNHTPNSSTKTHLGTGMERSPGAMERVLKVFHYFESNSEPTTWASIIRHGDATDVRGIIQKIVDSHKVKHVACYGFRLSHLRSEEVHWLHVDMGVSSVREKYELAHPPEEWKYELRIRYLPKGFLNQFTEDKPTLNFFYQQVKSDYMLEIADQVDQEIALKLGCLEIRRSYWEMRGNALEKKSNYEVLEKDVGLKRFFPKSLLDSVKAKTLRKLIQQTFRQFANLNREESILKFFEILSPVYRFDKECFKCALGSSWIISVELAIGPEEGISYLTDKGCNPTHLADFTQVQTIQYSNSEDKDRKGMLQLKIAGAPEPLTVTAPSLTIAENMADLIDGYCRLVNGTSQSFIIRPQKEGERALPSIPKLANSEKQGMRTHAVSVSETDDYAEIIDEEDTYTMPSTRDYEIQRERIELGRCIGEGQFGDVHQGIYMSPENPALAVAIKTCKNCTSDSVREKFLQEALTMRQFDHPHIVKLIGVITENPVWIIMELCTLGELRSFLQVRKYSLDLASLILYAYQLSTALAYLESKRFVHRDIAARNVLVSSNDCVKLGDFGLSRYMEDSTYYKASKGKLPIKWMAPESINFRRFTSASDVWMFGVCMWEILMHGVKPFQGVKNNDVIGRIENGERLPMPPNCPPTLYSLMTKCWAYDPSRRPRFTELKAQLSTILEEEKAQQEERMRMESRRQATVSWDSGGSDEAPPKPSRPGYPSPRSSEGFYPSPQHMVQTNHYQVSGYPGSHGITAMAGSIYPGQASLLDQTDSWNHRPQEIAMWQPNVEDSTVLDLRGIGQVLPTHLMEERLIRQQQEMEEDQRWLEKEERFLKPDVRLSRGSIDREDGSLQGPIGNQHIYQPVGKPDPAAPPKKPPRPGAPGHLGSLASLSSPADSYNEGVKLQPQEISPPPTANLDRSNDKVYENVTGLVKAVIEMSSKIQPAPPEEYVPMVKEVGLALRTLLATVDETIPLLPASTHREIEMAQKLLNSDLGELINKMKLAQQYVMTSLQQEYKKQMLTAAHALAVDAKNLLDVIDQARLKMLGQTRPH
Chain of Fibroblast growth factor 2 (Homo sapiens) (P09038 whole entry, looked up): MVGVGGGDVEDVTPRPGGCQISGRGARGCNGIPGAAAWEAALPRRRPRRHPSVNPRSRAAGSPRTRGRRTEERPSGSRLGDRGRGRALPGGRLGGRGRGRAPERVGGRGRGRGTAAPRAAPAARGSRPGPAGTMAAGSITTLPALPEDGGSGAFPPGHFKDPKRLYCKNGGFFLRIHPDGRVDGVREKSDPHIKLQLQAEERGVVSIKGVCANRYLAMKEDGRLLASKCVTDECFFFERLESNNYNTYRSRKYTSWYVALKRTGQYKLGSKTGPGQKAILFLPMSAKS

For `[N-]=[N+]=Nc1ccccc1[C@@H]1OC(c2ccc(OCCCO)cc2)=N[C@]1(Cc1ccccc1)C(=O)N1CCCCC1`, the composite z-score in [1] came to 0.782; in assay [2] it was 1.24; in [3], 0.218; in assay [4] it was 1.02; in [5] it was 1.21; in assay [6], 0.768. The composite z-score with Lefty1 is 0.816; in assay [8], 1.03. In addition, the z-score in [7] was -1.07; in assay [9], -5.31 (inactive).

On to `CCCC=C(CCC)[C@@H](NP(=O)(c1ccccc1)c1ccccc1)c1ccc(-c2ccccc2)cc1`, for which the composite z-score was 0.809 in assay [1]; 1.21 in assay [2]; 0.332 in assay [3]; 0.997 in assay [4]; 1.11 in assay [5]; -0.0567 in assay [6]. For the same compound, the composite z-score was found to be 0.38 in the assay on Lefty1 and 1.25 in assay [8]. In addition, the results for the z-score in assay [7] and in [9] were -2.3 and 2.64 (inactive), respectively.

As for `CCCCC(=C=CC[C@H](O)c1ccc(OCCO)cc1)CCO`, the composite z-score in assay [1] was -0.582; in assay [2], 0.0547; in assay [3] it was 0.0832; in [4], -1.64; in assay [5], -0.232; in assay [6], -0.674. In addition, the results for the composite z-score (in the assay with Lefty1; in assay [8]) were 0.282 and 0.717, respectively. The z-score in assay [7] was 0.25; in assay [9] it was -0.98 (inactive).

For `COc1ccc([Si](C)(C)[C@H]2[C@H](CC(=O)N3Cc4ccccc4C[C@H]3CO)O[C@@]3(C(=O)N(Cc4ccc(N5CCOC5=O)cc4)c4ccccc43)[C@@H]2C)cc1`, the composite z-score in [1] came to 1.14; in assay [2], 0.923; in assay [3], 0.109; in assay [4] it was 0.339; in assay [5] it was 1.32; in assay [6], 1.39. The composite z-score with Lefty1 is 1.22; in assay [8] it was 0.396. Moreover, the z-score was 0.516 in [7] and -0.246 (inactive) in assay [9].

For `CC(c1ccccc1)C(O)C1C=CC2C(=O)N(C)C(=O)C2N1Nc1ccccc1` (stereo not given), the composite z-score in assay [1] was 1.79; in [2] it was 1.24; in [3], 0.322; in [4] it was 1.02; in assay [5], 0.777; in [6], -0.579. The composite z-score was -0.17 with Lefty1 and 1.21 in assay [8]. Moreover, the z-score in assay [7] is -0.0184; in assay [9], 0.206 (inactive).

As for `Cc1ccc(N2C(=O)c3ccccc3[C@@H](C(=O)NCCCN(C)C)[C@@H]2c2ccc(CO)cc2)nc1`, the composite z-score in [1] was 2.06; in [2], 0.232; in assay [3], -0.736; in [4], 0.442; in assay [5], 0.115; in assay [6], -0.189. Besides, the composite z-score in the assay on Lefty1 is -0.978; in assay [8], -0.0618. Also, the z-score was -0.0107 in assay [7] and 0.775 (inactive) in [9].

`COc1ccc(C(=O)Nc2ccc(CN3C(=O)[C@]4(O[C@H](CC(=O)N5Cc6ccccc6C[C@H]5CO)[C@@H]([Si](C)(C)c5ccc(OC)cc5)[C@@H]4C)c4ccccc43)cc2)cc1`: the composite z-score in assay [1] was found to be 1.46; in assay [2], 1.16; in assay [3], 0.353; in [4], 0.547; in assay [5], 1.1; in assay [6] it was 1.35. Further, the composite z-score with Lefty1 worked out at 1.08; in assay [8] it was 0.75. Moreover, the z-score in assay [7] is -0.615; in [9] it was -0.379 (inactive).

Take `CC(C)(C)OC(=O)CC[C@@]1(C(=O)NCC(O)CO)N=C(c2ccc(OCCCO)cc2)O[C@@H]1c1ccccc1CN=[N+]=[N-]` (stereo not given in full): the composite z-score in assay [1] amounted to 1.41; in assay [2] it was 0.98; in assay [3] it was 0.426; in assay [4] it was 0.91; in assay [5], 0.716; in [6], 0.337. Also, the composite z-score in the assay on Lefty1 is -0.0839; in assay [8] it was 0.299. Also, the z-score in assay [7] is 0.404; in assay [9], -1.78 (inactive).

For the compound `COc1cccc(C)c1NC(=O)O[C@H]1[C@H](OC(=O)Nc2ccc3c(c2)OCO3)[C@@H](OC(=O)Nc2ccc3c(c2)OCO3)[C@@H](OC)O[C@@H]1CO`, the composite z-score is 0.4 in [1]; 1.25 in assay [2]; 1.09 in assay [3]; 0.988 in [4]; 1.28 in assay [5]; 0.887 in assay [6]. The composite z-score in the assay with Lefty1 came to 1.28; in assay [8], 1.15. The z-score in assay [7] was -0.588; in assay [9], -5.18 (inactive).

For `O=C1C2C=CC(C(O)c3cccc(O)c3)N(Nc3ccc([N+](=O)[O-])cc3)C2C(=O)N1c1ccccc1` (stereo not given), the composite z-score in assay [1] is 1.18; in assay [2], 0.785; in assay [3] it was 0.264; in assay [4], 0.578; in assay [5] it was 0.418; in assay [6], 0.526. Moreover, the composite z-score with Lefty1 was 0.292; in assay [8], 0.0289. Moreover, the results for the z-score in assay [7] and in assay [9] were -1.15 and 0.931 (inactive), respectively.

For the compound `NCCCCCCNC(=O)[C@@H]1C[C@@H]2C(=O)N[C@@H](CCCCN)C(=O)N2[C@@H]1c1ccc(O)cc1`, the composite z-score in assay [1] was 1.91; in assay [2] it was 0.153; in [3], 0.353; in [4], -1.97; in [5] it was 0.998; in [6] it was 1. Also, the composite z-score in the assay with Lefty1 is 0.731; in assay [8], 0.961. Moreover, the z-score in assay [7] was -0.903; in [9], 0.715 (inactive).

As to `C#Cc1cc2ccccc2oc1=O`, the composite z-score in [1] is -0.314; in assay [2] it was -0.451; in [3], -0.393; in assay [4], -1.03; in assay [5] it was -2.22; in assay [6], -1.39. In addition, the composite z-score with Lefty1 was -1.58; in assay [8], -1.12. In addition, the z-score in assay [7] was -1.14; in [9] it was -2.39 (inactive).

In the case of `CCCCCC1=C2CNC(C)(C(=O)OC)C=C2C(C)C1=O` (stereo not given), the composite z-score in assay [1] is 1.46; in assay [2] it was -0.575; in [3] it was -0.108; in assay [4], -0.833; in assay [5] it was -0.642; in assay [6] it was -0.328. Further, the composite z-score in the assay on Lefty1 is -0.427; in [8] it was 0.234. In addition, the z-score in assay [7] is 1.01; in [9] it was 2.31 (inactive).
